Drawing on PubChem BioAssay (Tox21), this text covers Potency and activation for 40 compounds.

Results filed as inconclusive are left out. A call without a number means that no potency is given here. Calls of active or inactive are those of the source. The call rests on the fitted dose curve.

The nature of the experiment: cAMP Responsive Elements (CRE) small molecule agonists, cell-based qHTS assay (AID 1963590). Particulars: CRE-bla HEK293T, beta-lactamase FRET ratio, 3 h; series mostly up to 92.4 µM. From the text: U.S. Tox21 Program National Center for Advancing Translational Sciences [NCATS] Division of Preclinical Innovation [DPI] U.S. Environmental Protection Agency [EPA] National Institutes of Environmental Health Sciences [NIEHS] National Toxicology Program [NTP] U.S. Food and Drug Administration [FDA] Tox21 Assay Overview: CREB (cyclic-AMP Responsive Element Binding Protein) is a cellular transcription factor. It binds to certain DNA sequences called cAMP Responsive Elements (CRE) and regulates the transcription of the genes. […] This cell line can be used to find agonists/antagonists of the cyclic AMP signaling pathway. The activation of the report gene under culture conditions can be detected by fluorescence intensity. This cell line has been used to screen the Tox21 10K compound library to identify agonists that induce oxidative stress.
Tox21 Assay Protocol Summary: CRE-bla Hek 293T cells were suspended in assay medium (DMEM containing 10% dialyzed FBS, 0.1 mM NEAA, 1 mM sodium pyruvate and 25 mM HEPES) and dispensed at 2,000 cells/5 uL /well into 1536-well black wall/clear bottom plates using a Multidrop Combi (ThermoFisher Scientific, Waltham, MA) dispenser. After the assay plates were incubated at 37 C/5% CO2 for 18 hrs, 23 nL of compounds dissolved in DMSO, positive controls or DMSO only was transferred to the assay plate by a pintool workstation (Kalypsys, San Diego, CA). After the plates were incubated at 37 C/5% CO2 for 3 hrs, 1 uL of LiveBLAzer B/G FRET substrate (Invitrogen, Carlsbad, CA) was added to each well using Bioraptr Flying Reagent Dispenser (FRD, Aurora Discovery, San Diego, CA). The plates were incubated at room temperature for 2 h.
`Cc1cccc(C)c1NC(=O)CN1CCCC1`: the Potency result was “inactive”.
The same measure, in the same setting: in the case of `OCC(CO)(CO)COCC(CO)(CO)CO` it was “inactive”.
As for `O=C1c2ccccc2C(=O)C1c1ccc2ccccc2n1`, the Potency result is “inactive”.
On the same count and under the same terms, in the case of `Cc1ccc2c(Cl)cc(Cl)c(O)c2n1` it was “inactive”.
The same measure, in the same setting: in the case of `COc1ccccc1N1CCN(CCCCNC(=O)c2ccc(-c3ccc(C(C)=O)cc3)cc2)CC1` it was “inactive”.
Take `CCN(CCO)CCCC(C)Nc1ccnc2cc(Cl)ccc12` (stereo not given): the activation is 0.273% [at 8.39 µM] (inactive).
`CN1CCC(=C2c3ccccc3CC(=O)c3sccc32)CC1`: the Potency entry is “inactive”.
`CCOC(=O)CC(CC(=O)OCC)(OC(C)=O)C(=O)OCC`: the Potency result was “inactive”.
Still for that read-out and setting: in the case of `NC(=O)c1ncn([C@@H]2O[C@H](CO)[C@@H](O)[C@H]2O)c1N` it was “inactive”.
As for `O=[N+]([O-])c1c(Cl)cc(Cl)cc1Cl`, the Potency result was “inactive”.
On the same count and under the same terms, in the case of `CCN(CC)CCSC(=O)C(c1ccccc1)c1ccccc1` it was “inactive”; in that of `C[C@]1(Cn2ccnn2)[C@H](C(=O)O)N2C(=O)C[C@H]2S1(=O)=O`, “inactive”; in that of `CC(C)(C)c1n[nH]c(=S)n(N)c1=O`, “inactive”.
Same read-out and setting: in the case of `Cc1oc(=O)oc1COC(=O)[C@@H]1N2C(=O)[C@@H](NC(=O)[C@H](N)c3ccccc3)[C@H]2SC1(C)C` it was “inactive”.
As to `CCCCCCCCCOC(C)=O`, the Potency entry is “inactive”.
`CCCCCCCCCCCCCCCC/C=C/C1CC(=O)OC1=O` (stereo not given): the Potency result is “inactive”.
Regarding `c1ccc(CCNc2nc(-c3ccccc3)cs2)cc1`, the Potency entry is “inactive”.
Still for that read-out and setting: in the case of `CCCOc1ccc(C(=O)OCCN(CC)CC)cc1N` it was “inactive”; in that of `CCC(C)CCCC(C)(C)O` (stereo not given), “inactive”; in that of `CCOC(=O)C(=O)CCCCCCl`, “inactive”.
Still for that read-out and setting: in the case of `O=S(=O)(O)CCO` it was “inactive”; in that of `CC1(C)C(=O)C(C)(C)C1=O`, “inactive”; in that of `C=CCOc1c(Br)cc(C(C)(C)c2cc(Br)c(OCC=C)c(Br)c2)cc1Br`, “inactive”.
Still for that read-out and setting: in the case of `Cc1ccc(Cl)c(OCC(O)CNC(C)(C)C)c1` (stereo not given) it was “inactive”; in that of `O=Cc1ccccc1[N+](=O)[O-]`, “inactive”.
With `CNS(=O)(=O)CCc1ccc2[nH]cc(C3CCN(C)CC3)c2c1`, the Potency entry is “inactive”.
Still for that read-out and setting: in the case of `CCOC(=O)c1ccccc1` it was “inactive”.
Regarding `CC(=O)[C@H]1CC[C@H]2[C@@H]3C[C@H](C)C4=CC(=O)CC[C@]4(C)[C@H]3[C@@H](O)C[C@]12C`, the Potency result is “inactive”.
For the compound `CCc1cccc(C)c1N(C(=O)C(=O)O)C(C)COC` (stereo not given), the Potency result was “inactive”.
Same read-out and setting: in the case of `O=C(O)c1cccc(O)c1` it was “inactive”; in that of `COc1cc2c(cc1OC)CN(C(=O)[C@H](C)N[C@@H](CCc1ccccc1)C(=O)O)[C@H](C(=O)O)C2`, “inactive”.
On the same count and under the same terms, in the case of `CCCC(=O)OCOC(=O)C1=C(C)NC(C)=C(C(=O)OC)C1c1cccc(Cl)c1Cl` (stereo not given) it was “inactive”.
As to `Cc1ccc2sc3cccc(C)c3c2c1`, the Potency result is “inactive”.
Same read-out and setting: with `COc1ncnc(NS(=O)(=O)c2ccc(N)cc2)c1OC` the entry was “inactive”.
Take `O=C(O)CP(=O)(O)O`: the Potency entry is “inactive”.
For the compound `CC(NN)c1ccccc1` (stereo not given), the activation is -0.272% [at 19 µM] (inactive).
As to `CC1(C)CC(N)CC(C)(C)N1`, the Potency entry was “inactive”.
The same measure, in the same setting: in the case of `C[C@H]1C[C@H]2[C@@H]3CCC4=CC(=O)C=C[C@]4(C)[C@@]3(F)[C@@H](O)C[C@]2(C)[C@@]1(O)C(=O)COP(=O)(O)O` it was “inactive”; in that of `CCCCCCCCCC[N+](C)(C)[O-]`, “inactive”.
Still for that read-out and setting: with `CC(=O)c1ccc(C(C)=O)cc1` the entry was “inactive”.
